Reference: PubChem BioAssay (NCI)
Compounds without any hit were thinned out: in the full panel of roughly 83,000, 20% have a hit.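 Each cell line was grown in a 96-well plate and treated with one concentration of compound for 48 hours. Values below 10 were considered active.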 Active and inactive are the calls of the source.

Each compound was assayed on ACHN renal (assay: NCI-60 one-dose screen, 48 h (100 = growth as untreated, 0 = no growth, -100 = all killed)). Conditions: 10 µM unless noted.

How did the growth turn out when `COc1ccc(C=Nc2c(C(=O)Nc3cccc(Cl)c3C)sc3nc(C)c(C(=O)/C=C/c4ccc(OC)cc4)cc23)cc1` was run?
Its growth is 36.1% (inactive).

How did the growth turn out when `CCOC(=O)CNC1=C(Cl)C(=O)N(Cc2ccc(Cl)cc2)C1=O` was run?
The growth was 101% (inactive).

Which growth does the source give for `COc1ccc(/C=C(\C(=O)NCc2cccnc2)S(=O)(=O)c2ccccc2)cc1OC` here?
The growth was 52.8% (inactive).

For `COc1cc2c(c(OC)c1OC)CCC(c1cccc(C(=O)Nc3ccc(Br)cc3)c1)O2` (stereo not given), which growth is on record?
Its growth is 67.9% (inactive).

For `Nc1cc(-c2ccc(Cl)cc2)nn1-c1nnc(/C=C/c2ccco2)c(=O)[nH]1`, which growth is on record?
The growth was 29.4% (inactive).

`N#C/C(=C\c1ccc(-c2cccc(Cl)c2)o1)C(=O)Nc1ncc(Cc2ccc(Cl)cc2)s1` was tested. Which growth did it give?
The growth was 31.4% (inactive).

How did the growth turn out when `CCOC(=O)c1c(C)nc2c(c1N)C(=O)C(=O)N2Cc1ccc(OC)cc1` was run?
The growth was 66.3% (inactive).

`c1csc(-c2cn3nc(-c4c[nH]c5ccccc45)sc3n2)c1` was tested. Which growth did it give?
Its growth is 42.2% (inactive).

For `FC(F)(F)c1[nH]ncc1-c1nc2ccc3[nH]ncc3c2c2c1CCCC2`, which growth is on record?
The growth was 5.04% (active).

`COc1cc(-c2nccc3[nH]c(-c4cccc5[nH]ccc45)nc23)cc(OC)c1OC` was tested. Which growth did it give?
The growth was 17% (inactive).

With `COc1ccc2[nH]cc(-c3nonc3-c3c[nH]c4ccc(Br)cc34)c2c1` as the compound, how does the growth read?
The growth was 38.7% (inactive).

`CC(=O)c1c(Nc2cccc(F)c2)[nH]c2c(Cl)cc(Cl)c(Cl)c2c1=O` was tested. Which growth did it give?
Its growth is 2.02% (active).

With `CCOC(=O)NC(=S)n1oc(=O)c2ccccc21` as the compound, how does the growth read?
Its growth is 101% (inactive).

Which growth does the source give for `O=S(Nc1ccccc1)c1ccc(Cl)cc1` (stereo not given) here?
Its growth is 94.5% (inactive).

With `Nc1c(Br)cc2c(c1Br)Cc1cc([N+](=O)[O-])ccc1-2` as the compound, how does the growth read?
The growth was 93.2% (inactive).

How did the growth turn out when `CCCN(CCSSCCNc1nc(N(C)O)nc(N(C)O)n1)c1nc(N(C)O)nc(N(C)O)n1` was run?
The growth was 45.3% (inactive).

`COC(=O)c1sccc1-c1cc(O)c(C(=O)Nc2ccccc2)s1` was tested. Which growth did it give?
The growth was 94% (inactive).

For `N#Cc1c(-c2ccc(Cl)cc2)nc(NN=Cc2ccc[nH]2)nc1N1CCOCC1`, which growth is on record?
The growth was 82.5% (inactive).

For `Clc1ccc(-c2nc(C(Cl)Cl)nc3cc(-c4ccccc4)nn23)cc1`, which growth is on record?
The growth was -52.8% (active).

Which growth does the source give for `C/C(=N\Nc1ccccc1)c1ccc(NC2=CC(=O)c3ccccc3C2=O)cc1` here?
The growth was 48.2% (inactive).

How did the growth turn out when `COc1ccc(/C=C(/C(=O)N2CCNCC2)c2cc(OC)c(OC)c(OC)c2)cc1O` was run?
The growth was 103% (inactive).

How did the growth turn out when `CCN(CC)CCCC(Cc1ccccc1)Nc1c2ccc(Cl)cc2nc2ccc(OC)cc12` (stereo not given) was run?
Its growth is -39.2% (active).

For `Fc1ccc2[nH]cc(-c3nc(-c4c[nH]c5c(Cl)nccc45)cs3)c2c1`, which growth is on record?
Its growth is 17.7% (inactive).

With `Fc1ccc(/C=C/[C@@H]2C[C@@H](F)CCO2)cc1` as the compound, how does the growth read?
The growth was 101% (inactive).

How did the growth turn out when `Cc1ccccc1N1CCN(C(=S)c2ccccc2)CC1` was run?
Its growth is 106% (inactive).

Which growth does the source give for `N#Cc1ccc(/C=C/c2cn(-c3ccccc3)nc2-c2cccc([N+](=O)[O-])c2)cc1` here?
Its growth is 32.7% (inactive).

How did the growth turn out when `Cc1[nH]c(C(=O)Nc2ccccc2OC2CCN(CCN3CCOCC3)CC2)c(Cl)c1Cl` was run?
Its growth is 94.7% (inactive).

Which growth does the source give for `COc1ccc(C(O)c2cc3c(N)c(C(=O)Nc4cccc5ccccc45)sc3nc2C)cc1` (stereo not given) here?
Its growth is 22% (inactive).

`Cc1ccc(C(=O)c2ccc(CC(=O)N/N=C/c3cccc(O)c3O)n2C)cc1` was tested. Which growth did it give?
Its growth is 13.5% (inactive).

For `CCC(C)(C)c1ccc(Nc2ccc(Nc3ccc(C(C)(C)CC)cc3)cc2)cc1`, which growth is on record?
The growth was 97% (inactive).

How did the growth turn out when `O=C(Nc1ccc(Nc2ccncc2)cc1)c1ccc(Nc2ccnc3ccc([N+](=O)[O-])cc23)cc1` was run?
The growth was 100% (inactive).

Which growth does the source give for `CCCCNC(=O)c1ccc2c(c1)nc(-c1ccccc1)n2C1CCCCC1` here?
Its growth is 102% (inactive).

How did the growth turn out when `Cc1ccc(NC(=O)c2cc3ccccc3cc2O)c(C)c1` was run?
Its growth is 91.7% (inactive).

How did the growth turn out when `CCOC(=O)C(CCN(C)C)c1ccccc1` (stereo not given) was run?
Its growth is 104% (inactive).

Which growth does the source give for `CC(O)Cc1c[nH]c(=O)[nH]c1=O` (stereo not given) here?
Its growth is 97.9% (inactive).

How did the growth turn out when `COCCn1cc(-c2nc(-c3c[nH]c4ncccc34)cs2)c2ccccc21` was run?
The growth was 67.6% (inactive).

Which growth does the source give for `CC1SC(c2ccccc2O)N(NC(=O)CCC(=O)c2nc3ncccc3[nH]2)C1=O` (stereo not given) here?
Its growth is 97.4% (inactive).

`COC12C=C/C(=C(/C(=O)OCCSc3ccnn3C)C(=O)CCCCCCCCC3(OC)C=C/C(=C(/C(=O)OCCSc4ccnn4C)C(=O)CCCCCCCC1)O3)O2` was tested. Which growth did it give?
The growth was 4.65% (active).

With `COC1C(O)CC(OC2CC(OC3CC(O[C@@H]4C(=O)c5c(cc6cc(OC7CC(OC8CC(O)C(O)C(C)O8)C(O)C(C)O7)c(C)c(O)c6c5O)CC4[C@H](OC)[C@@H](O)C(C)=O)OC(C)C3O)OC(C)C2O)OC1C` (stereo not given in full) as the compound, how does the growth read?
The growth was 0.949% (active).

With `CNC(=O)c1cc(Oc2ccc3c(c2)sc2nc(-c4ccc(NC(=O)[C@@H](NC(=O)OC)C(C)C)cc4)cn23)ccn1` as the compound, how does the growth read?
Its growth is 83.3% (inactive).
